“And” between values parts separate entries of the source, which are not always exact repeats. Equal values may be shown once. This is part of a sample that, as a whole, favours compounds with a hit. Of some 83,000 tested, about 20% had one in any assay.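 Single-dose data. Exposure time 48 hours. Values below 10 considered active.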 Unmarked numbers belong to inactive results. The source made the active and inactive calls.

The assay has as its system MDA-MB-468 breast. Description: NCI-60 one-dose screen, 48 h (100 = growth as untreated, 0 = no growth, -100 = all killed). The settings on record: 10 µM unless noted.
`COc1cnc2c(c1)C(=O)c1c-2n(CCCCl)c(=O)c2ccncc12`: the growth was 34.1%. The same measure for `CCCCCC(CCC)COC(=O)c1ccc(OC)cc1` (stereo not given): 104%; for `CC(=O)O[C@H]1CC[C@@]2(C)[C@@H](CC[C@@H]3[C@@H]2CC[C@@]2(C)[C@H]3CC[C@]2(O)C(C)=O)C1`: 94.1%; for `Nc1c(N)c2ccccc2c2ccccc12`: 103%. The same measure for `CCN(CC)CC(C)Nc1ccc(C)c2sc3ccccc3c(=O)c12` (stereo not given): 57.7%; for `O=C(Nc1cc(Cl)ccc1O)c1ccccc1Nc1ccnc(C(F)(F)F)c1`: 12.7%; for `CCCCCCCCC(=O)Nc1ccc(O)cc1`: 100%. In the case of `Cn1cc(-c2nc(-c3c[nH]c4ncccc34)cs2)c2cccnc21`, the growth was -6.43% (active). Next, `CC(=O)Nc1c(Br)cc2c(c1Br)Cc1cc(Br)ccc1-2`: -35.2% (active); `CC1(C)CC[C@]2(C(=O)N3CCOCC3)CC[C@]3(C)C(=CC[C@@H]4[C@@]5(C)C/C(=C/c6ccncc6)C(=O)C(C)(C)[C@@H]5CC[C@]43C)[C@@H]2C1`: 3.46% (active). The same measure for `COc1cc2nc(N3CCN(C(=O)C4COc5ccccc5O4)CC3)nc(N)c2cc1OC` (stereo not given): 78.2% and 104%.

Consider `COc1ccc2c(c1)C(=O)c1c-2c(OCCN(C)C)nc2cc(OC)ccc12`, for which the growth is 15.9%.

Regarding `CSc1nc(Nc2cccc(NC(=O)CCl)c2)c(C#N)c(-c2cccc([N+](=O)[O-])c2)n1`, the growth was -10.8% (active). `Cc1onc(-c2ccccc2Cl)c1C(=O)Cl`: the growth is 104%. `Cc1cc(F)ccc1S(=O)(=O)Nc1cc(-c2c(O)ccc3ccccc23)c(O)c2ccccc12`: the growth was -1.51% (active). The same measure for `COc1cc([C@@H]2c3cc4c(cc3[C@H](OC3OC5COC(c6ccccc6)OC5C(O)C3O)[C@H]3COC(=O)[C@H]23)OCO4)cc(OC)c1OC` (stereo not given in full): 17.5%.

`Nc1ccccc1-c1cc2c(c3c1[nH]c1ccccc13)CCCCC2`: the growth is 98.2%. In the case of `CCOC(=O)C(=CCC(C)C)C(=O)OCC`, the growth is 98%. `Nc1ccc2cc(S(=O)(=O)O)cc(O)c2c1N=Nc1ccc(F)cc1`: the growth was 118%. Regarding `Cn1cc(-c2csc(-c3cn(CCCN4CCCCC4)c4ccc(Br)cc34)n2)c2cccnc21`, the growth was 15.2%. For the compound `COc1cccc(C(c2cc3c(cc2O)OCO3)N2CCOCC2)c1OC` (stereo not given), the growth is 90.6%.

As to `O=[N+]([O-])c1ccc(N/N=C\c2cc(Cl)ccc2O)nc1`, the growth was -2.47% (active).

`CC1CCN(CC(=O)Nn2c(COc3ccccc3)nc3ccccc3c2=O)CC1`: the growth was 50.9%. The same measure for `Cc1ccc(Nc2nc(-c3ccc(F)cc3)c(C#N)c(=O)n2C)cc1`: 62.1%; for `Cc1cc(CC(=O)NCCO)n(CCO)c(=O)c1`: 113%; for `COc1cc(/C=C/C(=O)c2cc(OC)c(OC)c(OC)c2)ccc1OCc1ccccc1`: 21.5%. Take `O=C(Nc1ccccc1C(=O)N/N=C(\c1ccccc1)c1ccccn1)c1ccc(F)cc1`: the growth was 5.1% (active). Consider `C=C1C(=O)O[C@H]2[C@H]1CC/C(COC(=O)NCc1cc3ccccc3[nH]1)=C\CC[C@@]1(C)O[C@@H]21`, for which the growth is 19.3%.

`COc1ccc(C/C(C)=C(/c2ccc(OCCN3CCCCCC3)cc2)c2ccc(OC(=O)c3ccccc3)cc2)cc1`: the growth is 111%.

On to `COc1ccc(-c2nc(C(Cl)Cl)nc3cc(-c4ccccc4)nn23)cc1`, for which the growth is -55.8% (active). For the compound `CCOC(=O)[C@@H](Cc1ccccc1)NC(=O)c1[nH]c2ccc(Cl)cc2c(=O)c1C`, the growth is 78%. For `NC(=O)C(O)(c1ccccc1)c1ccccc1`, the growth was 95.1%. Turning to `COc1ccc(/C=N/Nc2ccnc3cc(Cl)ccc23)cc1Cl`, the growth was -71.9% (active). Regarding `CC(=O)Oc1ccc(C2OC(c3ccc4ccccc4c3OC(C)=O)=NN2C(C)=O)c(OC(C)=O)c1` (stereo not given), the growth was -14.4% (active).

On to `CC(=O)Nc1c(Cl)cc2c(c1Cl)Cc1cc([N+](=O)[O-])ccc1-2`, for which the growth was -27.8% (active). Next, `Cc1cn(C2CCCCO2)c(=O)nc1NO` (stereo not given): 65%; `CC(C)(C)OC(=O)N1C/C(=C\c2cccs2)C(=O)/C(=C/c2cccs2)C1`: 87.5%.

Consider `CC(CN(C)C)CN1c2ccccc2CCc2ccccc21` (stereo not given), for which the growth was 41.7%. Next, `C=Cc1cnc(Nc2ccc(OC)cc2)nc1NCCCNC(=O)C1CCC1`: 46.4%; `CC(=O)c1cccc(O)c1`: 110%.

(Values after PubChem BioAssay (NCI).)
